From PubChem BioAssay
Calls of active or inactive are those of the source.

What was measured:
[1] = small molecules captured by biotinylated probe aFSTL3 – biochemical, small-molecule microarray, fluorescence 635/667, stem cell growth factor project, primary screen (AID 1064); settings: higher = more signal;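 also: measures binding of the biotinylated anti-FSTL3 antibody to printed compounds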
[2] = binders from COS7 lysate, DM2A8 probe, primary screen, torsin A project, cell lysate, small-molecule microarray, fluorescence 635/667 (AID 1065); settings: higher = more signal, COS7 lysate expressing mutant human TOR1A
[3] = small molecules captured by biotinylated probe aFGF2 – biochemical, small-molecule microarray, fluorescence 635/667, stem cell growth factor project, primary screen (AID 1067); settings: higher = more signal;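 also: measures binding of biotinylated aFGF2 protein to printed compounds on slides; z-score merges feature fluorescence and signal-to-noise across triplicate slides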
[4] = small molecules captured by biotinylated probe aFGF10 – biochemical, small-molecule microarray, fluorescence 635/667, stem cell growth factor project, primary screen (AID 1071); settings: higher = more signal;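 also: score merges 667 nm spot intensity and signal to noise from triplicate slides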
[5] = molecular target: Neurogenic locus notch homolog protein 2 (Homo sapiens) (UniProt Q04721); assay: small molecules binding Notch2 protein – biochemical, small-molecule microarray, 635 nm fluorescence, stem cell growth factors, primary screen (AID 1073); settings: higher = more signal
Neurogenic locus notch homolog protein 2 (Homo sapiens), sequence (Q04721 whole entry, looked up, canonical isoform): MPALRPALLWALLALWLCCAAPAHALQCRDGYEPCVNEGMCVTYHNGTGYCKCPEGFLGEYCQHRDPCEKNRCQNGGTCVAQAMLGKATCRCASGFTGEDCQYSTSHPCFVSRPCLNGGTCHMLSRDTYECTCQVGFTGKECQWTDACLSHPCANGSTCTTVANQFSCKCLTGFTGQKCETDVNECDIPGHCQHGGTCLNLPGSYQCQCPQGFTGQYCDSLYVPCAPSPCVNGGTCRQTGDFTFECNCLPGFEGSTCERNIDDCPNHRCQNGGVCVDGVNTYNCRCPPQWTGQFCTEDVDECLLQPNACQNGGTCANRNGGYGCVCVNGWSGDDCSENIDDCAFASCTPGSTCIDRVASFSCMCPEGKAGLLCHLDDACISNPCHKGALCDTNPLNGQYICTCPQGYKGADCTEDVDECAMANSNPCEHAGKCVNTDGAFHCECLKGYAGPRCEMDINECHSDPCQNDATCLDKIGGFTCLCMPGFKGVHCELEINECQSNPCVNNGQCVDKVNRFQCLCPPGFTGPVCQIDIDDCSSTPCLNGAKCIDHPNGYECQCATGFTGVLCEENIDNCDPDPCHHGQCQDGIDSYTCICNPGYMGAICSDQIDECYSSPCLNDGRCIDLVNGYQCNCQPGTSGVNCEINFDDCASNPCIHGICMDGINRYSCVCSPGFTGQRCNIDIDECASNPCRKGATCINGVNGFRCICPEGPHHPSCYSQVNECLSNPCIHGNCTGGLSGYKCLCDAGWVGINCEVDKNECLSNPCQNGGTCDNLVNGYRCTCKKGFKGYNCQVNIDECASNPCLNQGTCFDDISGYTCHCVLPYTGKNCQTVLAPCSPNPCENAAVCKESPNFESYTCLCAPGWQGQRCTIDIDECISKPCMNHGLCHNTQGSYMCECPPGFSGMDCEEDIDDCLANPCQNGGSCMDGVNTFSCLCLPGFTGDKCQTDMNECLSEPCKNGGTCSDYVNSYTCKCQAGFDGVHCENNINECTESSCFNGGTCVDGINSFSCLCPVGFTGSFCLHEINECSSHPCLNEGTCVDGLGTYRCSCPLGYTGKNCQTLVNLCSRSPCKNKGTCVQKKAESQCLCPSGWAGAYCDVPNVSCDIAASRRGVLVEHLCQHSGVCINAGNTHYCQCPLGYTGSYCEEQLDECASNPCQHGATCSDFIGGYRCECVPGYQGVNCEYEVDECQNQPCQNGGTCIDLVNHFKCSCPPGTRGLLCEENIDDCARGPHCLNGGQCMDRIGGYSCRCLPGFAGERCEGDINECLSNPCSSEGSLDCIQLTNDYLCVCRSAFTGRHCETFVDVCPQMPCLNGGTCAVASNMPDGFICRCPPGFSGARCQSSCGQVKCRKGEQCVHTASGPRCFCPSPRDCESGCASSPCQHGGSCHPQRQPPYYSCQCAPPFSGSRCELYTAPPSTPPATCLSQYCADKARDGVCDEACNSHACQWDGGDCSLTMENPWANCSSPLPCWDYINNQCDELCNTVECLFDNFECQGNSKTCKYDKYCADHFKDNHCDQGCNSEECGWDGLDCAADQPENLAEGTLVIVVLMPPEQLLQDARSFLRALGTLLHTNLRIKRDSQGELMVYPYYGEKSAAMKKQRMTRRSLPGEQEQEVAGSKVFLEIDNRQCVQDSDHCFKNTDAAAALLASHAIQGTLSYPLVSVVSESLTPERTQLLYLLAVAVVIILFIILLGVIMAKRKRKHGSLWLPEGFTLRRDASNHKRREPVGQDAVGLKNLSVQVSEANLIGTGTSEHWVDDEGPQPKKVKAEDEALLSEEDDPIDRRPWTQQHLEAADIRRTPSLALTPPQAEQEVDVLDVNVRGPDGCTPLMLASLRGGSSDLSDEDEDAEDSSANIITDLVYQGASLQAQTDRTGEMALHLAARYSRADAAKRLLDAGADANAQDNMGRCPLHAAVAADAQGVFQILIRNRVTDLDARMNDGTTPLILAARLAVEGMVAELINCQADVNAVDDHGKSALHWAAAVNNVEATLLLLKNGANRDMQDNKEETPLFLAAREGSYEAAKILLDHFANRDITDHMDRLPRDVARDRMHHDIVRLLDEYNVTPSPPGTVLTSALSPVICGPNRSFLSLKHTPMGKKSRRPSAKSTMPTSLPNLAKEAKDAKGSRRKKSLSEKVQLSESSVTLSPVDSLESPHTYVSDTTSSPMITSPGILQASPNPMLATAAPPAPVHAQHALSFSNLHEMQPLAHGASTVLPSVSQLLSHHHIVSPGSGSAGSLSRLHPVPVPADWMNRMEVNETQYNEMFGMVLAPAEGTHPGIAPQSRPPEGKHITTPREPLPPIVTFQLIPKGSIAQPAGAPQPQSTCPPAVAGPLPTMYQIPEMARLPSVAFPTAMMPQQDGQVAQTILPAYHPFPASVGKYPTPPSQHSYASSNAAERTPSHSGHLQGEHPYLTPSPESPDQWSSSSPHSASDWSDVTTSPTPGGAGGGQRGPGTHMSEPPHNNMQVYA

[6] = molecular target: Pro-neuregulin-1, membrane-bound isoform (Homo sapiens) (UniProt Q02297); assay: small molecules binding neuregulin-1 protein – biochemical, small-molecule microarray, fluorescence 635/667, psychiatric disease protein project, primary screen (AID 1075); settings: NRG1 binding, 635 nm fluorescence, higher = more signal;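 also: score combines 667 nm spot fluorescence with signal to noise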
Pro-neuregulin-1, membrane-bound isoform (Homo sapiens), sequence (Q02297 whole entry, looked up, the tested form may be a part, canonical isoform): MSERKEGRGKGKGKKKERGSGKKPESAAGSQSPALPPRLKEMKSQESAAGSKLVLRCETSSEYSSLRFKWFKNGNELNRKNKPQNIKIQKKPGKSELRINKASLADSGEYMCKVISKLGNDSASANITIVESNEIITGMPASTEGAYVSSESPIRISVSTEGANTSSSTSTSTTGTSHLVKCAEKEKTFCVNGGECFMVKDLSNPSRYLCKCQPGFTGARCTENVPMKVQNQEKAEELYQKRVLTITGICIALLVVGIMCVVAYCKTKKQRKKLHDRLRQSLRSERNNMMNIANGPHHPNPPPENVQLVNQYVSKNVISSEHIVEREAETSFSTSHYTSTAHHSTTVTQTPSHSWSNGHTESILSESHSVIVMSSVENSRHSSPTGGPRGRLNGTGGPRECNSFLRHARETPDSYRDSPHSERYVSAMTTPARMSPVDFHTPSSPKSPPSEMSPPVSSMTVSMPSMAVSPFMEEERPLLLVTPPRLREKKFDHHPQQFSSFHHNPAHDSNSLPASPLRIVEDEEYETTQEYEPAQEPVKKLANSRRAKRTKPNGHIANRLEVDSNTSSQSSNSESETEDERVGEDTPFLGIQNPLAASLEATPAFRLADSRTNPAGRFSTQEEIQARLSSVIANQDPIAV

[7] = system: Neuregulin-1 EGF-like domain; assay: small molecules binding NRG1 EGF domain – biochemical, small-molecule microarray, 635 nm fluorescence, primary screen (AID 1081); settings: higher = more signal;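 also: binding of the protein to compounds printed on small-molecule microarray slides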
[8] = FRG1 expression reporter modulators in myotubes – cell-based, C2C12 myotubes, firefly/Renilla luciferase, luminescence, FRG1 inhibition for FSHD, primary screen (AID 1084); settings: FRG1 promoter luciferase, higher = more signal, called active from +8 up or from −8 down
[9] = small molecules captured by biotinylated probe aFST – biochemical, small-molecule microarray, fluorescence 635/667, stem cell growth factor project, primary screen (AID 1086); settings: higher = more signal;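 also: score merges 667 nm fluorescence with signal-to-noise of each printed compound spot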
[10] = binders of probe aHhip on microarray, primary screen, stem cell growth factor project, biochemical, small-molecule microarray, fluorescence 635/667 (AID 1087); settings: higher = more signal;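 also: score merges spot fluorescence at 667nm with spot signal to noise ratio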
[11] = system: PRMT1 (protein arginine N-methyltransferase 1); assay: small molecules binding arginine methyltransferase PRMT1 – biochemical, small-molecule microarray, 635 nm fluorescence, primary screen (AID 1088); settings: higher = more signal;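 also: binding of Prmt1 protein to compounds spotted on small-molecule microarray slides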
[12] = growth effects on S. cerevisiae YJM789 – YJM789 clinical isolate, OD600, 24 h, basal, primary screen (AID 1089); settings: higher = more signal, called active from +8 up or from −8 down;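 also: growth of clinical yeast isolate S. cerevisiae YJM 789 seeded 1000 cells per well; test concentration not given here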
[13] = S. pombe growth modifiers, basal conditions – strain 972, OD600, 24 h, no modulator, primary screen (AID 1090);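 also: basal condition with compound alone and no growth modifier present; test concentration not given here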; settings: S. pombe 972 growth, higher = more signal, called active from +8 up or from −8 down
[14] = budding yeast growth modifiers under rapamycin – strain BY4716, OD600, 96 h, primary screen (AID 1091); also: test concentration not given here; settings: S. cerevisiae BY4716 + rapamycin, higher = more signal, called active from +8 up or from −8 down
[15] = molecular target: Torsin-1A-interacting protein 2 (Homo sapiens) (UniProt Q8NFQ8); assay: small molecules binding lysate-expressed LULL1 – cell lysate, human LULL1 lysate, 635/667 nm fluorescence, primary screen (AID 1092); settings: small-molecule microarray, hLULL1 lysate binding, 635 nm fluorescence; higher = more signal;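 also: probe is lysate of COS7 cells overexpressing human LULL1; score merges per-feature 667 nm fluorescence with signal-to-noise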
Torsin-1A-interacting protein 2 (Homo sapiens), sequence (Q8NFQ8 whole entry, looked up): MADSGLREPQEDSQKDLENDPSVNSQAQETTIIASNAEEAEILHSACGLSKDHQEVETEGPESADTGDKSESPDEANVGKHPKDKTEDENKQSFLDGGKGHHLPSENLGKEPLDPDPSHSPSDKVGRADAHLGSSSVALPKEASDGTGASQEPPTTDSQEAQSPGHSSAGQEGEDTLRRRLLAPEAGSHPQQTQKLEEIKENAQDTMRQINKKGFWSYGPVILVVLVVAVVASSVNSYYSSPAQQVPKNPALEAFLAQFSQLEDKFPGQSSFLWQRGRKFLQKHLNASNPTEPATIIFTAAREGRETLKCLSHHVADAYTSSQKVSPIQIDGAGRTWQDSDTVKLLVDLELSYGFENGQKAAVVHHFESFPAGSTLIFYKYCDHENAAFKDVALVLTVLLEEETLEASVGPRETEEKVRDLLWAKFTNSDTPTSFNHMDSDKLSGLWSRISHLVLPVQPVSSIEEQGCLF

[16] = optical density change of DRC41 E. coli – strain DRC41, OD650, 24 h, E. coli filamentation project, primary screen (AID 1093);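 also: MC1000 strain lacking acrAB efflux and sulA so SOS filamentation is blocked; test concentration not given here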; settings: E. coli DRC41 growth, higher = more signal, called active from +8 up or from −8 down
[17] = probe aLefty2 binding to arrayed compounds – biochemical, biotinylated probe, 635/667 nm fluorescence, primary screen (AID 1094); settings: small-molecule microarray, higher = more signal;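 also: score merges spot fluorescence near 667 nm with spot signal-to-noise ratio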
[18] = system: Noggin (protein binding on small-molecule microarray); assay: small molecules binding Noggin protein – biochemical, 635/667 nm fluorescence, primary screen (AID 1095); settings: 635 nm fluorescence, higher = more signal;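 also: score merges 667 nm feature fluorescence with signal to noise over triplicate slides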
[19] = molecular target: Neurogenic locus notch homolog protein 3 (Homo sapiens) (UniProt Q9UM47); assay: small molecules binding NOTCH3 protein – biochemical, 635/667 nm fluorescence, primary screen (AID 1096); settings: small-molecule microarray, 635 nm fluorescence, higher = more signal
[20] = probe aEGFR binding to arrayed compounds – biochemical, biotinylated probe, 635/667 nm fluorescence, primary screen (AID 1097); settings: small-molecule microarray, higher = more signal;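 also: probe is a biotinylated anti-EGFR antibody binding compounds printed on slides; score combines fluorescence near 667 nm and signal to noise of each spot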

Row | Structure (SMILES) | composite z-score [1] | composite z-score [2] | composite z-score [3] | composite z-score [4] | composite z-score [5] | composite z-score [6] | composite z-score [7] | z-score [8] | composite z-score [9] | composite z-score [10] | composite z-score [11] | z-score [12] | z-score [13] | z-score [14] | composite z-score [15] | z-score [16] | composite z-score [17] | composite z-score [18] | composite z-score [19] | composite z-score [20]
1 | NCCCCCCNC(=O)[C@@H]1C[C@@H]2C(=O)N[C@@H](CCCCN)C(=O)N2[C@@H]1c1cccc(OCCO)c1 | 1.06 | 1.81 | 0.221 | -0.127 | 0.303 | 2.53 | 1.2 | 3.25 (inactive) | -0.175 | 0.704 | 1.28 | 0.825 (inactive) | 0.962 (inactive) | 0.487 (inactive) | 2.14 | 0.398 (inactive) | 0.885 | 0.763 | 0.362 | 0.393
2 | COC(=O)[C@@]1(Cc2ccc(OC)cc2)[C@H]2c3cc(C(=O)N4CCCC4)n(Cc4cccc5ccccc45)c3C[C@H]2CN1C(=O)c1ccccc1 | 0.176 | -0.214 | 0.401 | 0.672 | 1.8 | 1.42 | 0.831 | -0.404 (inactive) | 0.849 | -0.115 | -0.88 | 0.221 (inactive) | 1.82 (inactive) | 2.29 (inactive) | 3.02 | 0.0929 (inactive) | 0.0082 | 0.15 | 0.981 | 0.087
3 | COC(=O)[C@@]1(Cc2ccc(F)cc2)[C@H]2c3cc(C(=O)N(C)C)n(CCc4ccc(O)c(OC)c4)c3C[C@H]2CN1C(=O)c1ccccc1 | 1.71 | 0.245 | 0.735 | 1.27 | 1.27 | -0.0157 | 1.03 | 0.245 (inactive) | 1.7 | 0.372 | -0.646 | 0.503 (inactive) | 0.459 (inactive) | 0.689 (inactive) | 1.01 | -0.849 (inactive) | 1.42 | 0.446 | 0.237 | 1.25
4 | CCCCCCc1nc(-c2cc(C)c(OC)c(C)c2)c(C)c2c1[Si](C(C)C)(C(C)C)OC2 | -0.0656 | 0.0489 | -0.093 | -0.0949 | 0.0241 | -0.391 | -0.453 | 0.785 (inactive) | 0.021 | -0.116 | -0.92 | 0.0333 (inactive) | -0.922 (inactive) | 0.276 (inactive) | -0.407 | 0.352 (inactive) | -0.0915 | 0.058 | -0.127 | -0.171
5 | COCCOC(=O)N1C(=O)[C@@]2(c3cc(C#CCCO)ccc31)[C@H](C(=O)Nc1nc3ccccc3s1)[C@H]1C(=O)O[C@H](c3ccccc3)[C@H](c3ccccc3)N1[C@@H]2c1ccccc1OCCO | -0.224 | 0.53 | 0.0293 | 0.802 | 1.29 | 0.95 | 1.32 | 1.23 (inactive) | 0.745 | 0.153 | 1.54 | 2.53 (inactive) | 1.7 (inactive) | 3.64 (inactive) | 2.81 | -0.0236 (inactive) | -0.116 | 0.6 | 1.09 | -0.0828
6 | CCCNC(=O)[C@@]1(c2ccc([N+](=O)[O-])cc2)CC(=O)N(C2CCCCC2)[C@@H]1c1ccc(CO)cc1 | -0.0597 | 0.256 | -0.0133 | 0.588 | 1.03 | 0.675 | 1.27 | -1.31 (inactive) | 0.565 | 0.113 | 1.57 | 1.3 (inactive) | -0.514 (inactive) | 1.11 (inactive) | 2.8 | 0.824 (inactive) | 0.0744 | 1.65 | 1.04 | -0.0729
7 | COc1ccc(CCNC(=O)[C@@H]2c3ccccc3C(=O)N(Cc3cc(C(F)(F)F)cc(C(F)(F)F)c3)[C@H]2c2ccc(CO)cc2)cc1 | 0.0967 | -0.138 | -0.123 | -0.0803 | -0.181 | 0.568 | 0.993 | -0.188 (inactive) | -0.135 | -0.236 | 1.41 | 0.279 (inactive) | -0.381 (inactive) | 0.848 (inactive) | 2.16 | -0.0332 (inactive) | -0.237 | 1.07 | 0.365 | -0.167
8 | C#CCN([C@@H](Cc1ccc(O)cc1)C(=O)OC)[C@@H](/C=C/C1CC1)[C@H](O)Cc1ccccc1 | 0.164 | -0.112 | -0.0732 | -0.37 | -0.791 | -0.737 | 0.356 | -3.55 (inactive) | -0.09 | -0.337 | 0.0371 | -0.686 (inactive) | -4.05 (inactive) | 0.417 (inactive) | -0.0965 | -1.17 (inactive) | -0.241 | 0.0698 | 0.337 | -0.13
9 | CN(C)C(=O)C1N=C(c2ccc(OCCCO)cc2)N(c2ccccc2)O1 (stereo not given) | -0.135 | 0.18 | 0.0097 | 0.929 | 1.19 | 0.869 | 1.39 | 4.85 (inactive) | 0.514 | 0.107 | 1.56 | -0.0944 (inactive) | -1.17 (inactive) | -0.582 (inactive) | 1.72 | 1.15 (inactive) | -0.244 | 1.41 | 1.05 | 0.123
